Measured values reported in PubChem BioAssay (NCATS).
“And” between values parts separate entries of the source, which are not always exact repeats. Equal entries are not always repeated. Records with an inconclusive call do not appear. The source made the active and inactive calls. Unless noted, the call rests on the fitted dose curve; in most records, active means well fitted curve in the direction sought with a large enough effect; inconclusive means small, poorly fitted or top-dose-only effect, or another doubt; inactive means no such curve, though single readings can be large; an effect the other way counts as inactive or inconclusive.

How the values were obtained:
[1] = target: Metallo-beta-lactamase type 2 (Klebsiella pneumoniae) (UniProt C7C422); assay: qHTS to identify inhibitors of the New Delhi Metallo-beta-lactamase (NDM): assay validation screen against the NCATS LOPAC Collection (AID 1794843);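 further: nitrocefin turnover by NDM-1 measured as 485 nm absorbance at plateau; on the % scale 0 is the no-effect control and ±100 the full control effect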
Summary of the method: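 NDM-1 at 2 nM final in 50 mM HEPES pH 7.0, 1 uM ZnSO4, 0.01% Tween20, preincubated with LOPAC compounds pinned in DMSO; 50 uM nitrocefin (stock) added. Hydrolysis read as absorbance at 485 nm in the plateau phase.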

[2] = target: Glutathione peroxidase 1 (Homo sapiens) (UniProt P07203); assay: Primary qHTS Assay for Inhibitors of Recombinant Selenoprotein Glutathione Peroxidase 1 (GPX1) (AID 1845191); further: nearly all actives have a fitted effect of over 65% in size; on activity, negative = inhibition: on the % scale 0 is the no-effect control and ±100 the full control effect
Summary of the method: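 GR-coupled readout: NADPH consumption tracked by fluorescence, ex 340/em 450 nm, at t=0 and after 15 min at RT. Final mix 10 nM GPX1, 1 mM GSH, 0.5 mM CHP, 0.5 mM NADPH, 100 nM GR, 0.01% BSA, following 30 min enzyme–compound preincubation.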

[3] = target: Phospholipid hydroperoxide glutathione peroxidase GPX4 (Homo sapiens) (UniProt P36969); assay: Primary qHTS Assay for Inhibitors of Recombinant Selenoprotein Glutathione Peroxidase 4 (GPX4) (AID 1845192); conditions: outcome: dose series up to 50 µM unless noted; further: nearly all actives have a fitted effect of over 65% in size
Summary of the method: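 Steps: GPX4 plus compound, 30 min RT; add GR/GSH/NADPH master mix; start with cumene hydroperoxide; read 340/450 nm fluorescence at 0 and 15 min. Finals were 200 nM GPX4, 1 mM GSH, 0.5 mM CHP, 0.5 mM NADPH, 100 nM GR.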

[4] = qHTS profiling for inhibitors of Plasmodium falciparum proliferation (AID 504749); further: nearly all actives have a fitted effect of over 60% in size; further: potency means the concentration at half of the fitted maximal effect;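 on activity, negative = inhibition: 0% = DMSO vehicle and full inhibition = artemisinin control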; conditions: P. falciparum in erythrocytes, SYBR Green DNA, 72 h
Summary of the method: (§1)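 SYBR Green fluorescence (ex 485 nm, em 535 nm) reports parasite DNA after 72 h compound exposure of infected red cells at 0.3% parasitemia, 2.5% hematocrit; signal normalized to 0.29 uM artemisinin and vehicle wells.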

3D7 = assay: as above; conditions: P. falciparum in erythrocytes, SYBR Green DNA, 72 h; series mostly up to 28.7 µM
Summary of the method: as §1

7G8 = assay: as above; conditions: P. falciparum in erythrocytes, SYBR Green DNA, 72 h; series mostly up to 28.7 µM
Summary of the method: as §1

AA1029 = assay: as above; conditions: P. falciparum in erythrocytes, SYBR Green DNA, 72 h; series mostly up to 28.7 µM
Summary of the method: as §1

AS120 = assay: as above; conditions: P. falciparum in erythrocytes, SYBR Green DNA, 72 h; series mostly up to 28.7 µM
Summary of the method: as §1

ATS189 = assay: as above; conditions: P. falciparum in erythrocytes, SYBR Green DNA, 72 h; series mostly up to 28.7 µM
Summary of the method: as §1

ATS95 = assay: as above; conditions: P. falciparum in erythrocytes, SYBR Green DNA, 72 h; series mostly up to 28.7 µM
Summary of the method: as §1

C2A = assay: as above; conditions: P. falciparum in erythrocytes, SYBR Green DNA, 72 h; series mostly up to 28.7 µM
Summary of the method: as §1

CP185 = assay: as above; conditions: P. falciparum in erythrocytes, SYBR Green DNA, 72 h; series mostly up to 28.7 µM
Summary of the method: as §1

CP191 = assay: as above; conditions: P. falciparum in erythrocytes, SYBR Green DNA, 72 h; series mostly up to 28.7 µM
Summary of the method: as §1

[5] = qHTS drug screen for cell cycle checkpoint inhibitors in PARPi-resistant BRCA-mutant ovarian cancer cell lines. (AID 1963452; calls by dose curve); conditions: PEO1/OlaR viability, CellTiter-Glo luminescence, 96 h, stronger effect = lower value
Summary of the method: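 PEO1, PEO4 and PEO1/OlaR ovarian cancer cells, 600 per well, exposed 96 h at 37C to a dilution series. Viability read by CellTiter-Glo luminescence, normalized to DMSO and empty wells; activity summarized as Z-AUC.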

[6] = at 28.7 µM (top of the series), parasite line A
[7] = at 28.7 µM (top of the series), parasite line B
[8] = measured here: PEO1 parental Z-AUC

Phospholipid hydroperoxide glutathione peroxidase GPX4 (Homo sapiens), sequence (P36969 whole entry, looked up): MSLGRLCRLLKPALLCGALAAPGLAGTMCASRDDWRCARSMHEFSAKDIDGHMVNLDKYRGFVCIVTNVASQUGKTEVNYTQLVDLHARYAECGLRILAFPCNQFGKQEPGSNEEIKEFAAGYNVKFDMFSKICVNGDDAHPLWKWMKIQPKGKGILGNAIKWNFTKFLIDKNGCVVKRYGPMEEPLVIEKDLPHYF
Metallo-beta-lactamase type 2 (Klebsiella pneumoniae), sequence (C7C422 whole entry, looked up): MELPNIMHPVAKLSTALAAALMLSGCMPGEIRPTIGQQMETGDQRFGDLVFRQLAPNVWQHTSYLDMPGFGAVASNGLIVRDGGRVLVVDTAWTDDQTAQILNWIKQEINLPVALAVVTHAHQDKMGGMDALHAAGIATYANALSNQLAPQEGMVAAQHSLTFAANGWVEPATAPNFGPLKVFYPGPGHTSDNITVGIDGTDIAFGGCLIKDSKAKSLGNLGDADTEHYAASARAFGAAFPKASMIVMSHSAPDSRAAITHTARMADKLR
Glutathione peroxidase 1 (Homo sapiens), sequence (P07203 whole entry, looked up): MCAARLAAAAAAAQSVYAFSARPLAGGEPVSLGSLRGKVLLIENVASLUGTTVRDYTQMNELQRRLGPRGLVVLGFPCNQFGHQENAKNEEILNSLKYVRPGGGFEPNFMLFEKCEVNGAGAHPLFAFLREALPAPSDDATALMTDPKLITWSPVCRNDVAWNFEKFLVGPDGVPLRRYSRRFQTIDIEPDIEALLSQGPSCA

NC(=O)N1c2ccccc2C=Cc2ccccc21
inactive: Potency [1] | Potency [2] | outcome [3] | activity, negative = inhibition [4, 6] -22.9% | activity, negative = inhibition [4, 7] -3.8% | Potency (3D7) | Potency (7G8) | Potency (AA1029) | Potency (AS120) | Potency (ATS189) | Potency (ATS95) | Potency (C2A) | Potency (CP185) | Potency (CP191)

NC(=O)c1ncn([C@@H]2O[C@H](CO)[C@@H](O)[C@H]2O)c1O
inactive: Potency [1] | Potency [2] | outcome [3] | Z-AUC [5] 1.15 and 0.284 | activity, negative = inhibition [4, 6] 9.25% | activity, negative = inhibition [4, 7] 1.87% | Potency (3D7) | Potency (7G8) | Potency (AA1029) | Potency (AS120) | Potency (ATS189) | Potency (ATS95) | Potency (C2A) | Potency (CP185) | Potency (CP191)
1.08 and 0.519: Z-AUC ([5]; measured here: PEO4 Z-AUC)
0.935 and 0.686: Z-AUC [5, 8]

Nc1ncn([C@@H]2O[C@H](CO)[C@@H](O)[C@H]2O)c(=O)n1
0.0153: Z-AUC [5, 8]
-0.332: Z-AUC ([5]; measured here: PEO4 Z-AUC)
inactive: Potency [1] | Potency [2] | outcome [3] | Z-AUC [5] 1.1 | activity, negative = inhibition [4, 6] -1.52% | activity, negative = inhibition [4, 7] 6.7% | Potency (3D7) | Potency (7G8) | Potency (AA1029) | Potency (AS120) | Potency (ATS189) | Potency (ATS95) | Potency (C2A) | Potency (CP185) | Potency (CP191)

CNC1(C)C2CCC(C2)C1(C)C (stereo unspecified)
inactive: Potency [1] | Potency [2] | outcome [3] | activity, negative = inhibition [4, 6] 6.34% | activity, negative = inhibition [4, 7] 5.34% | Potency (3D7) | Potency (7G8) | Potency (AA1029) | Potency (AS120) | Potency (ATS189) | Potency (ATS95) | Potency (C2A) | Potency (CP185) | Potency (CP191)

Cc1scc2c1N(C(=O)CN1CCN(C)CC1)c1ccccc1NC2=O
inactive: Potency [1] | Potency [2] | outcome [3] | activity, negative = inhibition [4, 6] 0.0421% | activity, negative = inhibition [4, 7] 4.05% | Potency (3D7) | Potency (7G8) | Potency (AA1029) | Potency (AS120) | Potency (ATS189) | Potency (ATS95) | Potency (C2A) | Potency (CP185)

NS(=O)(=O)c1cc2c(cc1Cl)NC(C1CC3C=CC1C3)NS2(=O)=O (stereo unspecified)
inactive: Potency [1] | Potency [2] | outcome [3] | activity, negative = inhibition [4, 6] 2.38% | activity, negative = inhibition [4, 7] -3.16% | Potency (3D7) | Potency (7G8) | Potency (AA1029) | Potency (AS120) | Potency (ATS189) | Potency (ATS95) | Potency (C2A) | Potency (CP185) | Potency (CP191)

CCN(CC)CCNC(=O)c1ccc(NC(C)=O)cc1
inactive: Potency [1] | Potency [2] | outcome [3] | activity, negative = inhibition [4, 6] 9.9% | activity, negative = inhibition [4, 7] 23.7% | Potency (3D7) | Potency (7G8) | Potency (AA1029) | Potency (AS120) | Potency (ATS189) | Potency (ATS95) | Potency (C2A) | Potency (CP185) | Potency (CP191)

CC[N+](C)(C)c1cccc(O)c1
inactive: Potency [1] | Potency [2] | outcome [3] | activity, negative = inhibition ([4]; at 12.8 µM (top of the series), parasite line A) 14.2% | activity, negative = inhibition ([4]; at 12.8 µM (top of the series), parasite line B) 8.4% | Potency (3D7) | Potency (7G8) | Potency (AA1029) | Potency (AS120) | Potency (ATS189) | Potency (ATS95) | Potency (C2A) | Potency (CP185) | Potency (CP191)

CCn1ccnc1CC1COc2ccccc2O1 (stereo unspecified)
inactive: Potency [1] | Potency [2] | outcome [3] | activity, negative = inhibition [4, 6] 10.6% | activity, negative = inhibition [4, 7] 1.07% | Potency (3D7) | Potency (7G8) | Potency (AA1029) | Potency (AS120) | Potency (ATS189) | Potency (ATS95) | Potency (C2A) | Potency (CP185) | Potency (CP191)

CCN(CC)CCCN(c1ccccc1)C1Cc2ccccc2C1
inactive: Potency [1] | Potency [2] | outcome [3]
active: Potency ([4]; parasite line A) 4.47 µM | Potency ([4]; parasite line B) 7.08 µM | Potency (3D7) 10 µM | Potency (7G8) 1.78 µM | Potency (AA1029) 4.47 µM | Potency (AS120) 4.47 µM | Potency (ATS189) 12.6 µM | Potency (ATS95) 5.01 µM | Potency (C2A) 11.2 µM | Potency (CP185) 6.31 µM | Potency (CP191) 5.01 µM

CCN1CCC[C@H]1CNC(=O)c1c(O)c(Cl)cc(Cl)c1OC
inactive: Potency [1] | Potency [2] | outcome [3] | activity, negative = inhibition [4, 6] 0.765% | activity, negative = inhibition [4, 7] 14.7% | Potency (3D7) | Potency (7G8) | Potency (AA1029) | Potency (AS120) | Potency (ATS189) | Potency (ATS95) | Potency (C2A) | Potency (CP185) | Potency (CP191)

Cc1ccc(S(=O)(=O)NC(=O)NN2CCCCCC2)cc1
inactive: Potency [1] | Potency [2] | outcome [3] | activity, negative = inhibition [4, 6] -5.36% | activity, negative = inhibition [4, 7] 12.1% | Potency (3D7) | Potency (7G8) | Potency (AA1029) | Potency (AS120) | Potency (ATS189) | Potency (ATS95) | Potency (C2A) | Potency (CP185) | Potency (CP191)

CN(C)C(=O)Oc1ccc[n+](C)c1
inactive: Potency [1] | Potency [2] | outcome [3] | activity, negative = inhibition [4, 6] 4.28% | activity, negative = inhibition [4, 7] 5.75% | Potency (3D7) | Potency (7G8) | Potency (AA1029) | Potency (AS120) | Potency (ATS189) | Potency (ATS95) | Potency (C2A) | Potency (CP185) | Potency (CP191)

O=C(CCNNC(=O)c1ccncc1)NCc1ccccc1
inactive: Potency [1] | Potency [2] | outcome [3] | activity, negative = inhibition [4, 6] 13.9% | activity, negative = inhibition [4, 7] 17% | Potency (3D7) | Potency (7G8) | Potency (AA1029) | Potency (AS120) | Potency (ATS189) | Potency (ATS95) | Potency (C2A) | Potency (CP185) | Potency (CP191)
